Compounds with a hit are over-represented: about 12% of the library has one in this group of screens.
HP1b binding inh: HP1-beta chromodomain-methylated histone interaction inhibition. AlphaScreen HP1-beta / biotin-H3K9me3 peptide binding. 390,000 compounds, 0.56% hits. AID 540317. Potency, µM (top dose mostly 114 µM), without a hit: top-dose activity change, negative = inhibition, hits mostly inhibitors; further: potency means the concentration at half of the fitted maximal effect; nearly all actives have a fitted effect of over 70% in size
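Compound inhibition of the preformed complex between 50 nM HP1-beta and 50 nM biotinylated H3K9me3 peptide was read by AlphaScreen. Buffer was PBS pH 7.4 with 0.01% Tween-20. Incubations ran 30 min at room temperature, with 10 ug/mL donor/acceptor beads.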
JMJD2A Tudor: JMJD2A Tudor domain (human) inhibition; O75164; AlphaScreen JMJD2A-Tudor / H3K4me3 peptide binding; Potency, µM (top dose mostly 114 µM), inactives show at the top dose activity change, negative = inhibition, most hits filed as inhibitors; 390,000 compounds, 4.4% hits; AID 504339; further: potency means the concentration at half of the fitted maximal effect; on the % scale 0 is the no-effect control and ±100 the full control effect; nearly all actives have a fitted effect of over 50% in size
PLK1 PBD block: blocks phosphopeptide binding to human PLK1 polo-box domain. P53350. 360,000 compounds, 2.8% hits. Potency, µM, for the others: max response, negative = inhibition, usual class: inhibitors. Plk1 PBD binding of FITC phosphopeptide, fluorescence polarization; further: potency means the concentration at half of the fitted maximal effect; series mostly up to about 57 µM; on the % scale 0 is the no-effect control and ±100 the full control effect; nearly all actives have a fitted effect of over 65% in size
PI5P4K alpha inh: PI5P4K alpha (human) kinase inhibition. 330,000 compounds, 1.2% hits. AID 652105. P48426. max response, %. PI5P4Kalpha enzyme, ADP-Glo luminescence, 60 min; hits give low values; active means max response of -50% or lower; inconclusive means between -30% and -50%; inactive means -30% or higher; further: value at the top dose of about 77 µM; on the % scale 0 is the no-effect control and ±100 the full control effect
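Controls without substrate or without enzyme flank wells where PI5P4Kalpha converts substrate using 5 microM ATP (final). Incubation lasts 60 minutes at room temperature; ADP formed is read by ADP-Glo luminescence.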
G9a inh: G9a (human) methyltransferase inhibition. 350,000 compounds, 8.8% hits. G9a H3K9 monomethylation, AlphaScreen, 2 h. Q96KQ7. Potency, µM (series often up to 102 µM), for inactives: at the top dose activity, negative = inhibition, usual class: inhibitors; further: potency means the concentration at half of the fitted maximal effect; on the % scale 0 is the no-effect control and ±100 the full control effect; nearly all actives have a fitted effect of over 75% in size
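Quantitative HTS format: methyltransferase activity on a biotin-tagged H3K9 peptide is measured by AlphaScreen, using a rabbit anti-monomethyl-H3K9 antibody with streptavidin donor and anti-IgG acceptor beads. Final levels are 20 nM enzyme, 500 nM peptide, 20 uM SAM; 2 h RT.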
BAZ2B inh: inhibitors of human BAZ2B bromodomain. AlphaScreen BAZ2B-H3K14Ac peptide displacement. Potency, µM (series often up to 114 µM), without a hit: at the top dose activity change, negative = inhibition, hits mostly inhibitors. 360,000 compounds, 4.4% hits. AID 504333; further: potency means the concentration at half of the fitted maximal effect; on the % scale 0 is the no-effect control and ±100 the full control effect; nearly all actives have a fitted effect of over 60% in size
Target sequence (Q9UIF8 whole entry, looked up): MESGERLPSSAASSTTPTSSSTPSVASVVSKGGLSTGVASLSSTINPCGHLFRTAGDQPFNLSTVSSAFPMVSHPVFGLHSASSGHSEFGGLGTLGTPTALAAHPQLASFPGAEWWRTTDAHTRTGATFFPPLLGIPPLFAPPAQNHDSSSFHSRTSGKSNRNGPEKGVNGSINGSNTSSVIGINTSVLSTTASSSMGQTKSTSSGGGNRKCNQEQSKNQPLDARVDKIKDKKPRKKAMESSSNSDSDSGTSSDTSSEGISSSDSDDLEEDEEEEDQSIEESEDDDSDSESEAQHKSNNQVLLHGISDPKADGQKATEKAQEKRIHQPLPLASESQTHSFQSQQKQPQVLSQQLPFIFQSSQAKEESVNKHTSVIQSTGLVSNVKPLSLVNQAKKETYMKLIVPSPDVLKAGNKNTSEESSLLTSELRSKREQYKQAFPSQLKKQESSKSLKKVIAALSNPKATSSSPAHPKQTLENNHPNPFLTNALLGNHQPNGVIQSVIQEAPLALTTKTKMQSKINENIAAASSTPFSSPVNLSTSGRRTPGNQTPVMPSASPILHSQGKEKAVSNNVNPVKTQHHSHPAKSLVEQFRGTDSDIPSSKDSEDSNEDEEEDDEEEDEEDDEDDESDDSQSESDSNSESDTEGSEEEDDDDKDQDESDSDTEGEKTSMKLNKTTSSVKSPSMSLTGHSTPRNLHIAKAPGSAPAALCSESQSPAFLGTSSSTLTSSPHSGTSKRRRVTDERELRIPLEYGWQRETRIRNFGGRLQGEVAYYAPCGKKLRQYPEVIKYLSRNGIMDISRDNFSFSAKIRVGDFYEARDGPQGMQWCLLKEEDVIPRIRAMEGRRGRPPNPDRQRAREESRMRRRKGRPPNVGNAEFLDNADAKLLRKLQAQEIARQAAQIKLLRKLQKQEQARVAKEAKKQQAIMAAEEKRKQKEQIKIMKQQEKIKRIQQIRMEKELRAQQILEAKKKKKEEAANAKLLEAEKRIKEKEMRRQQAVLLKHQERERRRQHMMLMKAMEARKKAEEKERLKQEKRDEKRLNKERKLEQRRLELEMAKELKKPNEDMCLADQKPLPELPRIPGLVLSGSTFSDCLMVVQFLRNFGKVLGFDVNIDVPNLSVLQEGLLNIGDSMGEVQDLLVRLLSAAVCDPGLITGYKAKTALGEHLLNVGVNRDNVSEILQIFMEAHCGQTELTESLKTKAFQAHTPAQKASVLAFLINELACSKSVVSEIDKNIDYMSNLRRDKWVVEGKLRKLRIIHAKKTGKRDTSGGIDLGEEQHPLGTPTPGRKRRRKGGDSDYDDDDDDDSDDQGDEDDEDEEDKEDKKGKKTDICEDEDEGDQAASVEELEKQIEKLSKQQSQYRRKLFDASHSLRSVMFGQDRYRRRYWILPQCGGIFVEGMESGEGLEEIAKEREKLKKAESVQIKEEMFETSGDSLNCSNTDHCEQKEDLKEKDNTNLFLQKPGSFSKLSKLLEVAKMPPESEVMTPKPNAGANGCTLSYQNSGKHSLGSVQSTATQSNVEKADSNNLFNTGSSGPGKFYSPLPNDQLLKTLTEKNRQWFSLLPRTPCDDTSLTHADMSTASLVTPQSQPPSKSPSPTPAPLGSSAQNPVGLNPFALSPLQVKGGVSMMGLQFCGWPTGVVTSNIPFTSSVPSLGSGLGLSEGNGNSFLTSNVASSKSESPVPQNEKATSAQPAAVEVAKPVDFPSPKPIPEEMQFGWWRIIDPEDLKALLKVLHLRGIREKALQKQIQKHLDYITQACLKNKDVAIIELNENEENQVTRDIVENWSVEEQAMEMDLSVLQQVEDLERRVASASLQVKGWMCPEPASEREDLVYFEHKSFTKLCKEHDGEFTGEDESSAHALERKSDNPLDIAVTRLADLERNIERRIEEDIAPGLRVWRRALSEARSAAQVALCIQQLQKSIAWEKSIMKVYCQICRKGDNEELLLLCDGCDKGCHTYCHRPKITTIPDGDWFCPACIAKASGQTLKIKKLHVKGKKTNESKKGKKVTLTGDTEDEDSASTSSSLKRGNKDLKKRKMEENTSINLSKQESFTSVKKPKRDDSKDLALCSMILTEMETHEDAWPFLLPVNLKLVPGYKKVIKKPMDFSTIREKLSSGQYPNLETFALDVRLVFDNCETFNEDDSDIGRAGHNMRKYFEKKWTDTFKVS
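Inhibition is scored as reduced AlphaScreen emission. The BAZ2B/b-H3(5-23)K14Ac complex (50 nM each) in PBS pH 7.4, 0.01% Tween-20 meets compound (up to 110 uM) for 30 min at RT before bead addition.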
* marks the source's active call; other numbers are inactive results; u = inconclusive; x = no result given; ! = a repeat was not active; [ ] = remark or other dose. Unless noted, the call rests on the fitted dose curve; in most records, active means well fitted curve in the direction sought with a large enough effect; inconclusive means small, poorly fitted or top-dose-only effect, or another doubt; inactive means no such curve, though single readings can be large; an effect the other way counts as inactive or inconclusive.

SMILES | HP1b binding inh | JMJD2A Tudor | PLK1 PBD block | PI5P4K alpha inh | G9a inh | BAZ2B inh
Clc1ccccc1-c1nn2c(Cn3cnc4ccccc43)nnc2s1 | u | -17.8% | 23.8µM* | -19.8 | 2.82µM* | -8.1%
O=C1COc2cc(S(=O)(=O)NCc3ccco3)c(Cl)cc2N1 | 24.2%[57 µM] | -21.4% | x | x | u | 50.1µM*
O=C(NCCc1ccccc1)c1ccc2c(c1)OCCCO2 | 7.1% | -12.9% | -19.9% | -3.3 | 31.6µM* | -38.2%
CCC(C)c1ccc(S(=O)(=O)Nc2cccnc2)cc1 (centres undefined) | 45.8% | -30.2% | -11.6% | 1.8 | 50.1µM* | -31.2%
CC(=O)Nc1cccc(-c2cc(NC=O)c3ncc(-c4cccc(C(C)=O)c4)n3c2)c1 | x | x | -14.8% | -55.3* | x | x
CCCN1C(=O)C(=O)N(CC(=O)N2c3ccccc3NC(=O)CC2C)C1=O (centres undefined) | x | x | 6.5% | -22.2 | x | x
Cc1[nH]n(C(N)=S)c(=O)c1N=Nc1ccc(S(=O)(=O)N2CCCCCC2)cc1 | u | u | -29.4% | u | -21.2%[59 µM] | u
O=C(CSc1nc2ccccc2[nH]1)N1c2ccccc2Sc2ccccc21 | 4.8% | u | -4.6% | 6.0 | 44.7µM* | u
Cc1cccc(Cn2cc(S(=O)(=O)c3ccccc3)c(=O)c3cc(F)c(N4CCOCC4)cc32)c1 | 58.2% | -16.5% | x | x | -0.4%[59 µM] | 4.2%
S=c1sc2c(N3CCN(Cc4ccccc4)CC3)ncnc2n1-c1ccccc1 | 6.1% | 4.8% | -0.5% | -0.4 | -3.4% | -6.7%
Cc1cccc(OCc2n[nH]c(=S)n2Cc2ccccc2)c1 | -10.9% | u | u | -14.3 | 17.8µM* | -25.8%
CCN1C=C(Cc2ccc(F)cc2)C2=C(C1)C(c1ccc(F)cc1)C(C#N)=C(N)O2 (centres undefined) | -31.5% | 50.1µM* | -19.2% | -1.5 | u | u
O=C(O)CSc1c2ccccc2cc2ccccc12 | 34.4% | u | 26.7µM* | -0.3 | 36.8% | -25.0%
COc1ccc(-c2oc3ccc(-c4ccc5c(c4)OCO5)cc3c2-c2ccc(OC)nc2)cc1 | 33.2% | -25.4% | -3.1% | 10.9 | x | x
Cc1cc2nc(C(C)(C)C)c(Cc3ccsc3)n2c(C)c1Br | x | x | 4.4% | 1.0 | x | x
Cc1nc2ccc(C(=O)N/N=C/c3ccccc3O)cc2[nH]1 | 38.8% | -30.3% | -0.7% | -5.3 | -46.1%[59 µM] | -37.5%
O=c1ccn([C@@H]2O[C@H](CNS(=O)(=O)C3CC3)[C@@H](O)[C@H]2O)c(=O)[nH]1 | 55.1% | -9.4% | -0.2% | -0.2 | x | x
CC(=O)Nc1ccc(S(=O)(=O)NNC(=O)c2cccc([N+](=O)[O-])c2)cc1 | 15.5% | -13.4% | -13.5% | 0.3 | u | -5.2%
Cc1ccc(NC(=O)CCC(=O)NNC(=O)C(c2ccccc2)c2ccccc2)c(C)c1 | 5.7% | -18.4% | -6.4% | x | -4.9%[59 µM] | 12.3%
COCC(=O)Nc1nc(-c2ccc(-c3ccccc3)cc2)cs1 | 64.1% | -15.2% | -18.0% | 7.1 | u | -14.4%
Cc1cccc(C)c1Nc1n[nH]c(=S)s1 | x | x | u | -72.9* | x | x
CCOC(=O)C1(C)/C(=N/Nc2ccccc2OC)C(=O)C(=O)N1c1ccccc1 (centres undefined) | 39.8µM* | 25.1µM* | -18.1% | -2.5 | 4.47µM* | 39.8µM*
CCOCCCn1c(SCC(=O)NC2CCCC2)nc2ccccc2c1=O | 23.2% | u | 26.7µM* | 7.1 | 40.7%[0.501 µM] | 12.6%
Cc1nc2cc(-c3ccccc3)nn2c(C)c1CCC(=O)NCc1ccco1 | 17.8% | -20.6% | -0.4% | 6.6 | u | -37.5%
O=C(Nc1nnc(S(=O)(=O)N2CCCC2)s1)c1ccccc1Cl | 36.8% | u | -3.0% | -9.9 | u | 5.01µM*!
SMILES | HP1b binding inh | JMJD2A Tudor | PLK1 PBD block | PI5P4K alpha inh | G9a inh | BAZ2B inh
CCCOc1ccccc1C(=O)N1CCC(c2nc3ccccc3s2)CC1 | 37.3% | -19.5% | x | x | -25.4%[59 µM] | -13.3%
CCOC(=O)C1CCCN(C(=O)COC(=O)C2=COCCO2)C1 (centres undefined) | -3.3% | 50.1µM* | -6.4% | -9.7 | 50.1µM* | u
COc1ccc(-c2nc(-c3ccc(Br)o3)no2)cc1OC | 34.2% | -9.0% | -0.6% | -0.5 | -9.9%[59 µM] | 8.4%
CCOc1ccc(CC(=O)Nc2c(C(=O)c3ccc(C)cc3)oc3ccccc23)cc1OCC | 38.4% | 2.2% | x | x | 3.4%[59 µM] | -23.6%
CN(CC(=O)O)Cc1nc2ccccc2[nH]1 | 32.4% | -71.2% | -0.1% | x | 1.26µM* | 20µM*
Cc1sc(NC(=O)c2ccco2)c(C(c2ccc(F)cc2)N2CCN(C)CC2)c1C (centres undefined) | u | 56.2µM* | -4.8% | 4.2 | 44.7µM* | 50.1µM*
COc1ccc(-c2csc(/C(C#N)=C\c3ccc(OC)c([N+](=O)[O-])c3)n2)cc1 | 36.3% | 6.0% | -5.2% | -6.8 | 13.2%[59 µM] | 3.6%
CCC(=O)Nc1nnc(S(=O)(=O)N2c3ccccc3CC2C)s1 (centres undefined) | 30.9% | 0.7% | -8.9% | -1.6 | u | 2.4%
COc1ccc(C2C(C(=O)c3cccs3)=C(O)C(=O)N2CCN2CCOCC2)c(OC)c1 (centres undefined) | 8.8% | -22.5% | -6.9% | -8.8 | 50.1µM* | -19.6%
CC1=C(C)CC(C(=O)N2CCN(Cc3ccccc3)CC2)C(C(=O)O)C1 (centres undefined) | 11.5% | -10.8% | -16.6% | -1.2 | -23.6%[12.7 µM] | -2.4%
Cc1ccc(NC(=O)Cn2c(=O)n(Cc3ccco3)c(=O)c3sc4ccccc4c32)cc1C | 57.8% | -15.9% | x | x | -5.3%[59 µM] | 10.4%
COc1ccccc1NC(=O)c1cc(C)nc2ccccc12 | 15.4% | -15.9% | -5.0% | 16.5 | 9.0% | -11.5%
CCCCCN1C2=NCCN2c2ccccc21 | u | -18.3%[11.4 µM] | 23.8µM* | u | 21.4%[59 µM] | -2.4%
CSc1ccc(CCNc2ncnc3onc(-c4ccc(Cl)cc4)c23)cc1 | 35.3% | -12.0% | x | x | 2.1%[59 µM] | 16.2%[57.1 µM]
CCCCCCN1C=CC(=C/C=C(\C#N)C(=O)OCC)C=C1 | 22.9% | -17.1% | 75.5% | -5.0 | 9.1%[12.7 µM] | u
CCOCCCNC(=O)/C(C#N)=C/c1ccc(Cl)c([N+](=O)[O-])c1 | u | -2.1% | -26.3% | -2.9 | u | -22.3%
Cn1c(=O)c2ccccc2n2c(=S)[nH]nc12 | 79.4µM* | 3.16µM* | -24.8% | -15.1 | 6.31µM* | -9.5%
COc1cc(NS(=O)(=O)c2ccc(NC(=O)/C(=C/c3ccccc3Cl)NC(=O)c3ccccc3)cc2)nc(OC)n1 | 11.2% | -20.3% | -23.9% | -0.1 | u | u
CCCOP(=O)(c1ccc(N(C)C)cc1)C(O)c1cc(OC)ccc1OC (centres undefined) | 56.0% | -4.0% | -12.5% | -1.3 | 12.7% | 1.4%
Cc1ccc(-c2cc(C(F)(F)F)n3nc(C(=O)Nc4sc5c(c4C#N)CCC(C)C5)cc3n2)cc1 (centres undefined) | 16.3% | -12.7% | x | x | -4.4%[59 µM] | -14.4%
O=C(NNc1cccc(Cl)n1)c1c(Cl)cccc1Cl | 22.5% | 12.6% | -5.7% | 2.1 | -9.2%[59 µM] | 10.1%
CCOC(=O)c1sc2nccc(N(C)C)c2c1N=CNOC | 37.1% | 25.1µM* | 15µM* | -6.1 | 3.7% | 22.4%
Nc1nc(-c2ccccc2)c(CCCOc2ccc(NC(=O)CBr)cc2)c(=O)[nH]1 | 22.8% | -12.5% | u | -59.5* | x | x
CCCCCC(=O)Nc1cccc(C2=NOC3(C2)C[C@H](C(N)=O)N(C(=O)CC#N)C3)c1 (some centres undefined) | x | x | x | x | u | 56.2µM*
O=S(=O)(Nc1ccc(N2CCCCC2)cc1)c1ccccc1 | u | u | -3.8% | -2.6 | u | 50.1µM*
CCN(CC)Cc1cc(NC2=NS(=O)(=O)c3ccccc32)ccc1OC(=O)c1ccccc1 | 42.8% | -10.4% | -4.5% | -4.8 | 79.4µM* | -7.3%
